Results taken from PubChem BioAssay AID651742 (Broad Institute, 2012).
The whole screen tested about 5,600 compounds, of which about 780 (14%) were called active. Another 3% or so got no clear call; they are omitted.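 The calls were made as follows: active = mean signal decrease across replicates above about 35% based on untreated-well scatter, with enough replicates individually passing (limit read from the data); inconclusive = no rule stated though some were filed; inactive = the rest.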 Only a sample is shown.

test: NIH3T3 cell viability loss – cherry-pick, single point, cytotoxicity control for T. cruzi proliferation inhibitor project, confirmation (AID 651742); details: NIH/3T3 viability, CellTiter-Glo ATP luminescence, 90 h; at 8.35 µM; hits give high values;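 also: 0% = median of neutral control wells and 100% = median of positive control wells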

Row | SMILES | cytotoxicity (signal decrease)
1 | COc1ccc(NC(=O)Nc2ccc3c(c2)C(=O)N([C@H](C)CO)C[C@@H](C)[C@H](CN(C)Cc2ccc(Cl)c(Cl)c2)OCCCC[C@@H](C)O3)cc1 | -14.8% (inactive)
2 | C[C@@H]1CN([C@H](C)CO)S(=O)(=O)c2ccc(C#CC3CCCC3)cc2O[C@@H]1CN(C)C(=O)Cc1ccncc1 | 4.33% (inactive)
3 | COc1ccc(S(=O)(=O)N(C)C[C@H]2OCCCC[C@H](C)Oc3ccc(NS(=O)(=O)c4ccc(F)cc4)cc3C(=O)N([C@@H](C)CO)C[C@@H]2C)cc1 | -16.9% (inactive)
4 | C[C@@H]1CN([C@@H](C)CO)S(=O)(=O)c2ccc(-c3cccc(F)c3)cc2O[C@@H]1CN(C)S(=O)(=O)c1ccccc1 | 46.5% (active)
5 | Cc1cc(C(=O)Nc2cccc3c2O[C@@H](CN(C)Cc2ccc(C(=O)Nc4ccccc4N)cc2)[C@H](C)CN([C@@H](C)CO)C3=O)n(C)n1 | 6% (inactive)
6 | O=C(c1ccc(F)cc1)N1CCCCN2[C@H](C1)[C@@H](c1ccc(C#CC3(O)CCCC3)cc1)[C@@H]2CO | 2.43% (inactive)
7 | C[C@H](CO)N1C[C@H](C)[C@@H](CN(C)C(=O)Nc2ccnc(N3CCOCC3)c2)OCc2ccccc2-c2ccccc2C1=O | 5.45% (inactive)
8 | C[C@@H]1CN([C@@H](C)CO)S(=O)(=O)c2ccc(/C=C/c3ccccc3)cc2O[C@H]1CN(C)Cc1ccccc1 | 21.8% (inactive)
9 | C/C=C/c1ccc([C@H]2[C@@H](CNC(C)C)N(c3nc(CC)cs3)[C@H]2CO)cc1 | 7.64% (inactive)
10 | C[C@@H]1CN([C@H](C)CO)S(=O)(=O)c2ccc(-c3cccc(C#N)c3)cc2O[C@@H]1CN(C)C(=O)Nc1ccccc1F | 45.7% (active)
11 | Cc1cccc(-c2ccc([C@@H]3[C@@H](CO)N4CCCCN(S(=O)(=O)c5cccs5)C[C@H]34)cc2)c1 | 42.5% (active)
12 | Cc1noc(C)c1S(=O)(=O)Nc1ccc2c(c1)C(=O)N([C@@H](C)CO)C[C@@H](C)[C@H](CN(C)S(=O)(=O)c1ccc(Cl)cc1)OCCCC[C@H](C)O2 | -13.7% (inactive)
13 | C[C@@H]1CN([C@H](C)CO)S(=O)(=O)c2ccc(C#Cc3ccncc3)cc2O[C@@H]1CN(C)S(=O)(=O)c1ccc(F)cc1 | 27.1% (inactive)
14 | CN1C(=O)c2cc(NC(=O)c3cnccn3)ccc2OC[C@@H]2O[C@H](CC(=O)N[C@@H]3CCN(Cc4ccccc4)C3)CC[C@@H]21 | -18.7% (inactive)
15 | C[C@@H]1CN([C@H](C)CO)C(=O)c2cc(NC(=O)Nc3ccc(F)cc3)ccc2O[C@@H](C)CCCCO[C@@H]1CN(C)CC1CCCCC1 | 24.8% (inactive)
16 | C[C@H]1CN([C@@H](C)CO)C(=O)c2cc(C#CC3CCCCC3)cnc2O[C@H]1CN(C)S(=O)(=O)c1ccccc1 | 4.57% (inactive)
17 | C[C@H](CO)N1C[C@H](C)[C@@H](CN(C)S(=O)(=O)c2ccccc2)Oc2ncc(C#Cc3ccccc3F)cc2C1=O | 37.2% (active)
18 | O=C(c1cccc(F)c1)N1CCCCN2[C@H](CO)[C@H](c3ccc(-c4ccncc4)cc3)[C@H]2C1 | -11.1% (inactive)
19 | COc1ccc(NC(=O)N(C)C[C@@H]2OCCCC[C@@H](C)Oc3ccc(NS(=O)(=O)c4ccc(Cl)cc4)cc3C(=O)N([C@H](C)CO)C[C@H]2C)cc1 | -38.7% (inactive)
20 | Cc1ccc(S(=O)(=O)Nc2ccc3c(c2)C(=O)N([C@H](C)CO)C[C@H](C)[C@H](CN(C)Cc2ccc(Cl)c(Cl)c2)O3)cc1 | 17% (inactive)

Row | SMILES | cytotoxicity (signal decrease)
21 | Cc1ccccc1S(=O)(=O)N1CC[C@H]2[C@H](CO)Nc3ccc(-c4cccc(F)c4)cc3[C@H]21 | 52.4% (active)
22 | Cc1ccccc1-c1ccc([C@@H]2[C@H](CO)N3CCCCN(S(=O)(=O)c4ccc(F)cc4)C[C@@H]23)cc1 | 43.8% (active)
23 | CS(=O)(=O)N1[C@@H](C#N)[C@H](c2ccc(C#CC3CCCCC3)cc2)[C@@H]1CO | 4.86% (inactive)
24 | COc1ccccc1-c1ccc2c(c1)O[C@H](CN(C)S(=O)(=O)c1ccc(C)cc1)[C@@H](C)CN([C@H](C)CO)S2(=O)=O | 26.4% (inactive)
25 | CN(C)C(=O)c1ccc(-c2ccc([C@H]3[C@@H](CO)N4CCCCN(CC5CC5)C[C@H]34)cc2)cc1 | -1.46% (inactive)
26 | C[C@H](CO)N1C[C@H](C)[C@@H](CN(C)S(=O)(=O)c2cccc(F)c2)OCc2ccccc2-c2c(n(C)c3ccccc23)C1=O | -5.9% (inactive)
27 | CN1c2ccc(-c3ccccc3)cc2[C@@H]2[C@@H](CCN2C(=O)c2ccncc2)[C@@H]1CO | 5.49% (inactive)
28 | C[C@@H]1CCCCO[C@@H](CN(C)S(=O)(=O)c2ccc(Cl)cc2)[C@H](C)CN([C@@H](C)CO)C(=O)c2cc(NC(=O)Cc3ccccc3)ccc2O1 | 0.0515% (inactive)
29 | COc1cccc(S(=O)(=O)N2CCCCN3[C@H](CO)[C@H](c4ccc(C#CC5CC5)cc4)[C@H]3C2)c1 | 24.2% (inactive)
30 | C[C@H](CO)N1C[C@H](C)[C@@H](CN(C)Cc2ccc(C(=O)Nc3ccccc3N)cc2)Oc2c(NC(=O)c3ccc(-c4nccs4)cc3)cccc2C1=O | -13.6% (inactive)
31 | N#C[C@@H]1[C@@H](c2ccccc2)[C@@H](CO)N1C(=O)Cc1ccccc1 | 20.6% (inactive)
32 | O=C(Cc1ccccc1)N1CC[C@H]2[C@H](CO)Nc3ccc(-c4ccccc4F)cc3[C@H]21 | -5.9% (inactive)
33 | COc1cccc(S(=O)(=O)N2CCCCN3[C@H](CO)[C@H](c4ccc(-c5ccncc5)cc4)[C@H]3C2)c1 | 9.65% (inactive)
34 | CC(=O)N1CC[C@@H]2[C@H](CO)Nc3ccc(C#Cc4ccccc4F)cc3[C@@H]21 | -0.01% (inactive)
35 | C[C@@H]1CN([C@H](C)CO)C(=O)c2cc(C#Cc3ccccn3)cnc2O[C@H]1CN(C)Cc1ccccc1 | -3.21% (inactive)
36 | CN(C)C(=O)c1ccc(-c2ccc([C@@H]3[C@H](CO)N4CCCCN(S(C)(=O)=O)C[C@@H]34)cc2)cc1 | 5.37% (inactive)
37 | C[C@@H]1CN([C@H](C)CO)C(=O)CCCn2nncc2CO[C@@H]1CN(C)Cc1ccc(C(=O)Nc2ccccc2N)cc1 | 14.8% (inactive)
38 | C[C@@H]1CN([C@H](C)CO)S(=O)(=O)c2ccc(C#CCC3CCCC3)cc2O[C@H]1CN(C)C(=O)CC1CC1 | -5.41% (inactive)
39 | C[C@H](CO)N1C[C@H](C)[C@H](CN(C)C(=O)Nc2ccc(C(F)(F)F)cc2)OCCCC[C@H](C)Oc2ccc(NC(=O)C3CCCCC3)cc2C1=O | -27% (inactive)
40 | C[C@H]1CN([C@@H](C)CO)C(=O)Cc2cc(NC(=O)Cc3cn(C)c4ccccc34)ccc2O[C@@H]1CN(C)Cc1ccc(C(F)(F)F)cc1 | 7.48% (inactive)

Row | SMILES | cytotoxicity (signal decrease)
41 | C[C@@H]1CCCCO[C@H](CN(C)S(=O)(=O)c2cccs2)[C@H](C)CN([C@H](C)CO)C(=O)c2cc(NS(=O)(=O)c3ccc(F)cc3)ccc2O1 | -5.09% (inactive)
42 | Cc1cccc(-c2ccc([C@@H]3[C@H](CO)N4CCCCN(C(=O)c5ccc6c(c5)OCO6)C[C@@H]34)cc2)c1 | 69.7% (active)
43 | C[C@H](CO)N1C[C@H](C)[C@H](CN(C)Cc2ccc(C(F)(F)F)cc2)Oc2ccc(NS(=O)(=O)c3ccc(Cl)cc3)cc2C1=O | 8.98% (inactive)
44 | O=C(c1ccncc1)N1CCCCN2[C@H](CO)[C@H](c3ccc(-c4ccccc4)cc3)[C@H]2C1 | 6.21% (inactive)
45 | COCC(=O)N1CC[C@@H]2[C@@H](CO)Nc3ccc(-c4cccc(C#N)c4)cc3[C@@H]21 | 2.33% (inactive)
46 | C[C@@H]1CCCCO[C@@H](CN(C)C(=O)Nc2ccc(F)cc2)[C@H](C)CN([C@H](C)CO)C(=O)c2cc(NC(=O)Nc3cccc4ccccc34)ccc2O1 | 1.18% (inactive)
47 | C[C@H]1CN([C@@H](C)CO)S(=O)(=O)c2ccc(C#Cc3cccc(F)c3)cc2O[C@@H]1CN(C)S(=O)(=O)c1cn(C)cn1 | 44.8% (active)
48 | C[C@@H]1CN([C@H](C)CO)C(=O)Cc2cc(NC(=O)c3ccncc3)ccc2O[C@H]1CN(C)Cc1ccc(-c2ccccc2)cc1 | 32.8% (inactive)
49 | C[C@H](CO)N1C[C@H](C)[C@H](CN(C)C(=O)Nc2ccc3c(c2)OCO3)Oc2ncc(C#Cc3cccc(F)c3)cc2C1=O | 66.2% (active)
50 | C[C@@H]1CN([C@H](C)CO)C(=O)c2cc(/C=C/c3ccccc3)cnc2O[C@@H]1CN(C)Cc1ccncc1 | 0.61% (inactive)
51 | CC(C)CC#Cc1ccc2c(c1)O[C@H](CN(C)Cc1cccnc1)[C@H](C)CN([C@@H](C)CO)S2(=O)=O | 65.8% (active)
52 | O=C(Nc1ccccc1)N1CCCCN2[C@H](CO)[C@@H](c3ccc(C#Cc4ccccn4)cc3)[C@H]2C1 | 1.29% (inactive)
53 | CN(C)C(=O)c1ccc(-c2ccc3c(c2)[C@H]2[C@H](CCN2C(=O)c2ccc4c(c2)OCO4)[C@H](CO)N3)cc1 | -2.98% (inactive)
54 | C[C@H]1CCCCO[C@H](CN(C)Cc2ccc(C(F)(F)F)cc2)[C@@H](C)CN([C@@H](C)CO)C(=O)c2cc(NC(=O)C3CCCCC3)ccc2O1 | -5.99% (inactive)
55 | C[C@@H]1CCCCO[C@@H](CN(C)Cc2ccc(Cl)c(Cl)c2)[C@H](C)CN([C@H](C)CO)C(=O)c2cc(NC(=O)Nc3ccc(F)cc3)ccc2O1 | 3.22% (inactive)
56 | C[C@@H]1CN([C@H](C)CO)C(=O)c2cc(C#CC3CCCCC3)cnc2O[C@@H]1CN(C)C(=O)NC1CCCC1 | 26.3% (inactive)
57 | C[C@@H]1CN([C@@H](C)CO)C(=O)c2cc(NC(=O)C3CCCCC3)ccc2O[C@@H](C)CCCCO[C@H]1CN(C)Cc1ccncc1 | 2.54% (inactive)
58 | C[C@@H](O)C#Cc1ccc([C@@H]2[C@H](CO)N3CCCCN(S(=O)(=O)c4ccccc4)C[C@@H]23)cc1 | 1.19% (inactive)
59 | C[C@@H]1CCCCO[C@@H](CN(C)Cc2ccc3c(c2)OCO3)[C@@H](C)CN([C@@H](C)CO)C(=O)c2cc(NC(=O)Nc3ccccc3)ccc2O1 | 6.98% (inactive)
60 | CCN(C[C@H]1[C@H](c2ccccc2)[C@H](CO)N1C(=O)C1CC1)C(=O)NC1CCCC1 | -12.5% (inactive)
